Laboratory results from PubChem BioAssay AID1159580 (chemical genetic matrix, 2015).
Values joined by “and” are separate entries in the source; they are usually repeats but may differ in a detail not shown here. Identical values can stand only once. The campaign covered roughly 5,500 compounds. About 2,000 (36%) were called active. Not shown: some 18% with an inconclusive outcome. No stated cut-off is given here; in the data, active means normalized growth mostly below about 0.91 (no sharp cut-off); inconclusive means no clear call, values can overlap the other calls; inactive means mostly above about 0.92. The list shows a part of the results.

Experiment: chemical genetic growth profiling, strain panel (AID 1159580);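 further: tested at 20 µM; growth read once vehicle control cultures reached saturation at 30 °C; 1 = growth at the plate median or of vehicle wells; lower values mean less growth of the strain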
Conditions: growth OD
[1] = S. cerevisiae deletion strains, locus YHR030C, strain SLT2, hits give low values
[2] = S. cerevisiae deletion strains, locus YHR079C, strain IRE1, hits give low values
[3] = S. cerevisiae deletion strains, locus YJL095W, strain BCK1, hits give low values
[4] = S. cerevisiae deletion strains, locus YJR066W, strain TOR1, hits give low values
[5] = S. cerevisiae deletion strains, locus YLR113W, strain HOG1, hits give low values
[6] = S. cerevisiae deletion strains, locus YNL183C, strain NPR1, hits give low values
[7] = S. cerevisiae deletion strains, locus YOR231W, strain MKK1, hits give low values
[8] = S. cerevisiae deletion strains, locus YPL256C, strain CLN2, hits give low values
[9] = S. cerevisiae deletion strains, locus YAL013W, strain DEP1, hits give low values
[10] = S. cerevisiae deletion strains, locus YGR078C, strain PAC10, hits give low values
[11] = S. cerevisiae deletion strains, locus YGR229C, strain SMI1, hits give low values
[12] = S. cerevisiae deletion strains, locus YJR075W, strain HOC1, hits give low values
[13] = S. cerevisiae deletion strains, locus YMR263W, strain SAP30, hits give low values
[14] = S. cerevisiae deletion strains, locus YNL128W, strain TEP1, hits give low values
[15] = S. cerevisiae deletion strains, locus YNL153C, strain GIM3, hits give low values
[16] = S. cerevisiae deletion strains, locus YNL322C, strain KRE1, hits give low values
[17] = S. cerevisiae deletion strains, locus YPL055C, strain LGE1, hits give low values

Measured: normalized growth

CCC(C)n1ncn(-c2ccc(N3CCN(c4ccc(OC[C@H]5CO[C@](Cn6cncn6)(c6ccc(Cl)cc6Cl)O5)cc4)CC3)cc2)c1=O (some centres not stated)
active: [1] 0.104 | [2] 0.19 | [3] 0.112 | [4] 0.0832 | [5] 0.187 | [6] 0.183 | [7] 0.177 | [8] 0.188

CC(=O)N1CCN(c2ccc(OC[C@H]3CO[C@](Cn4ccnc4)(c4ccc(Cl)cc4Cl)O3)cc2)CC1
active: [9] 0.0911 | S. cerevisiae deletion strains, locus YAL040C, strain CLN3, hits give low values 0.208 | S. cerevisiae deletion strains, locus YCL061C, strain MRC1 (second series), hits give low values 0.0612 | S. cerevisiae deletion strains, locus YDR363W, strain ESC2, hits give low values 0.103 | S. cerevisiae deletion strains, locus YER002W, strain NOP16, hits give low values 0.137 | [10] 0.139 | [11] 0.0746 | [12] 0.0931 | [13] 0.588 | [14] 0.16 | [15] 0.14 | S. cerevisiae deletion strains, locus YNL175C, strain NOP13, hits give low values 0.133 | S. cerevisiae deletion strains, locus YNL197C, strain WHI3, hits give low values 0.147 | S. cerevisiae deletion strains, locus YNL224C, strain SQS1, hits give low values 0.18 | [16] 0.0931 | S. cerevisiae deletion strains, locus YOR083W, strain WHI5 (second series), hits give low values 0.175 | [17] 0.104

CC(=O)[C@@]1(O)CCC2C3C=C(Cl)C4=CC(=O)[C@@H]5CC5[C@]4(C)C3CC[C@@]21C (some centres not stated)
inactive: [9] 1.02 | S. cerevisiae deletion strains, locus YBR021W, strain FUR4, hits give low values 0.996 | S. cerevisiae deletion strains, locus YBR229C, strain ROT2, hits give low values 1.01 | S. cerevisiae deletion strains, locus YCL029C, strain bik1, hits give low values 1.02 | S. cerevisiae deletion strains, locus YDL035C, strain GPR1, hits give low values 1 | S. cerevisiae deletion strains, locus YDL074C, strain BRE1, hits give low values 0.991 | S. cerevisiae deletion strains, locus YDL101C, strain DUN1, hits give low values 1.01 | S. cerevisiae deletion strains, locus YDL134C, strain PPH21, hits give low values 1.01 | S. cerevisiae deletion strains, locus YDL185W, strain tfp1, hits give low values 1.01 | S. cerevisiae deletion strains, locus YDL192W, strain arf1, hits give low values 0.998 | S. cerevisiae deletion strains, locus YDR101C, strain arx1, hits give low values 1.01 | S. cerevisiae deletion strains, locus YDR150W, strain NUM1, hits give low values 1.02 | S. cerevisiae deletion strains, locus YDR162C, strain NBP2, hits give low values 1 | S. cerevisiae deletion strains, locus YDR318W, strain mcm21, hits give low values 1 | S. cerevisiae deletion strains, locus YDR388W, hits give low values 1.01 | S. cerevisiae deletion strains, locus YDR502C, strain sam2, hits give low values 1.01 | S. cerevisiae deletion strains, locus YEL061C, strain CIN8, hits give low values 1.01 | S. cerevisiae deletion strains, locus YER110C, hits give low values 1.02 | S. cerevisiae deletion strains, locus YER155C, strain BEM2, hits give low values 0.998 | S. cerevisiae deletion strains, locus YER167W, strain BCK2, hits give low values 0.988 | S. cerevisiae deletion strains, locus YGL078C, strain dbp3, hits give low values 1 | S. cerevisiae deletion strains, locus YGL086W, strain mad1, hits give low values 1.01 | S. cerevisiae deletion strains, locus YGL248W, strain PDE1, hits give low values 1 | [10] 0.999 | S. cerevisiae deletion strains, locus YGR135W, strain pre9, hits give low values 1.01 | [11] 1.01 | S. cerevisiae deletion strains, locus YGR252W, strain gcn5, hits give low values 0.952 | [1] 1.01 and 1.03 | S. cerevisiae deletion strains, locus YHR079C, strain IRE1 (second series), hits give low values 1.02 | [2] 1.05 | S. cerevisiae deletion strains, locus YHR094C, strain hxt1, hits give low values 1.01 | S. cerevisiae deletion strains, locus YHR129C, strain ARP1, hits give low values 1 | S. cerevisiae deletion strains, locus YHR200W, strain rpn10, hits give low values 1.02 | S. cerevisiae deletion strains, locus YIL066C, strain RNR3, hits give low values 1.01 | S. cerevisiae deletion strains, locus YIL073C, strain SPO22, hits give low values 1.01 | S. cerevisiae deletion strains, locus YIL125W, strain kgd1, hits give low values 1.01 | S. cerevisiae deletion strains, locus YIR030C, strain dcg1, hits give low values 1.02 | [3] 1.02 and 1.03 | S. cerevisiae deletion strains, locus YJL134W, strain LCB3, hits give low values 1.01 | S. cerevisiae deletion strains, locus YJL168C, strain set2, hits give low values 1.01 | S. cerevisiae deletion strains, locus YJL187C, strain SWE1 (second series), hits give low values 1.02 | S. cerevisiae deletion strains, locus YJR043C, strain POL32, hits give low values 1 | [4] 0.95 | [12] 1.03 | S. cerevisiae deletion strains, locus YKL009W, strain mrt4, hits give low values 0.999 | S. cerevisiae deletion strains, locus YKL068W, hits give low values 1.01 | S. cerevisiae deletion strains, locus YKL085W, strain MDH1 (second series), hits give low values 0.999 | S. cerevisiae deletion strains, locus YKL085W, strain MDH1, hits give low values 0.999 | S. cerevisiae deletion strains, locus YKL190W, strain CNB1, hits give low values 1.01 | S. cerevisiae deletion strains, locus YKR001C, strain vps1, hits give low values 0.995 | S. cerevisiae deletion strains, locus YLR039C, strain RIC1, hits give low values 0.984 | S. cerevisiae deletion strains, locus YLR058C, strain SHM2, hits give low values 1.01 | S. cerevisiae deletion strains, locus YLR102C, strain apc9, hits give low values 1.01 | [5] 0.974 | S. cerevisiae deletion strains, locus YLR262C, strain YPT6, hits give low values 1 | S. cerevisiae deletion strains, locus YLR268W, strain sec22, hits give low values 1.02 | S. cerevisiae deletion strains, locus YLR330W, strain CHS5, hits give low values 1.01 | S. cerevisiae deletion strains, locus YLR342W, strain FKS1 (second series), hits give low values 1.01 | S. cerevisiae deletion strains, locus YLR371W, strain rom2, hits give low values 1.02 | S. cerevisiae deletion strains, locus YLR418C, strain cdc73, hits give low values 0.993 | S. cerevisiae deletion strains, locus YML016C, strain PPZ1, hits give low values 1.02 | S. cerevisiae deletion strains, locus YML032C, strain rad52, hits give low values 1.02 | S. cerevisiae deletion strains, locus YML124C, strain tub3, hits give low values 1.01 | S. cerevisiae deletion strains, locus YMR078C, strain ctf18, hits give low values 1 | S. cerevisiae deletion strains, locus YMR223W, strain ubp8, hits give low values 1.01 | [13] 1.02 | S. cerevisiae deletion strains, locus YMR307W, strain GAS1, hits give low values 0.943 | S. cerevisiae deletion strains, locus YNL067W, strain RPL9B, hits give low values 1.02 | [14] 1.03 | [15] 1.01 | [6] 0.958 | S. cerevisiae deletion strains, locus YNL233W, strain BNI4, hits give low values 0.987 | S. cerevisiae deletion strains, locus YNL250W, strain rad50, hits give low values 1.01 | S. cerevisiae deletion strains, locus YNL271C, strain bni1, hits give low values 1.01 | S. cerevisiae deletion strains, locus YNL298W, strain CLA4, hits give low values 1.01 | S. cerevisiae deletion strains, locus YNL307C, strain MCK1, hits give low values 1 | [16] 1.01 | S. cerevisiae deletion strains, locus YNR052C, strain pop2, hits give low values 1.01 | S. cerevisiae deletion strains, locus YOL006C, strain TOP1, hits give low values 1.02 | S. cerevisiae deletion strains, locus YOL012C, strain htz1 1.53 | S. cerevisiae deletion strains, locus YOL147C, strain pex11, hits give low values 1 | S. cerevisiae deletion strains, locus YOR061W, strain CKA2, hits give low values 1.01 | S. cerevisiae deletion strains, locus YOR069W, strain VPS5, hits give low values 1.01 | S. cerevisiae deletion strains, locus YOR136W, strain idh2, hits give low values 1 | S. cerevisiae deletion strains, locus YOR144C, strain elg1, hits give low values 1 | S. cerevisiae deletion strains, locus YOR184W, strain ser1, hits give low values 1 | [7] 1.01 | S. cerevisiae deletion strains, locus YOR316C, strain cot1, hits give low values 1.01 | [17] 1.01 | S. cerevisiae deletion strains, locus YPL241C, strain CIN2, hits give low values 1.01 | [8] 1.04 | S. cerevisiae deletion strains, locus YPR119W, strain clb2, hits give low values 1 | S. cerevisiae deletion strains, locus YPR141C, strain kar3, hits give low values 0.998 | S. cerevisiae deletion strains, locus YPR163C, strain tif3, hits give low values 1.01 | S. cerevisiae deletion strains, locus YPR167C, strain met16, hits give low values 1.01 | S. cerevisiae deletion strains, strain wtn01, hits give low values 1.02 | S. cerevisiae strains, strain wild type, hits give low values 1
